Results from the supplement of paper PMC10849652.
About 7,900 targets were measured; listed, in parts, are those with a hit and a random draw of the rest. About 0.6% of all pairs of compound and target were hits. Unmarked numbers belong to inactive results.

Experiments:
Experiment in all cases: log2 fold change, soluble protein after heating vs DMSO (PISA); higher = thermal stabilisation; K562 cells, 10 uM, 30 min; active = over 0.2 and 3.5 SD of the protein, either way, in both replicates (recomputed)
[1] = compound: CC1=C(C=C(C=C1)NC(=O)C2=CC(=CC=C2)C(C)(C)C#N)NC3=CC4=C(C=C3)N=CN(C4=O)C
Method in brief: (§1)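 Soluble protein was quantified by TMTpro 16plex LC-MS/MS after channel sums were equalised. It was obtained as the supernatant after 21,000xg for 90 min from pooled aliquots of K562 cells (2×10^6 cells/mL, 10 μM compound, 30 min) heated for 3 min across 48°C-58°C and extracted in PBS with 0.5% NP-40 at 4°C. Thermal stability values are relative to control samples and come from duplicates. They are given as log2 fold changes.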

[2] = compound: CC1=C(C=C(C=C1)NC(=O)C2=CC(=CC=C2)N(C)C)NC(=O)C3=CC=C(C=C3)O
Method in brief: as §1

[3] = compound: CC1=CC=C(C=C1)SC2=C3C=C(SC3=CN=C2)C(=O)N
Method in brief: as §1

[4] = compound: CC1=NC(=CC=C1)C2=C(N=C(N2)C(C)(C)C)C3=CC4=NC=CN=C4C=C3
Method in brief: as §1

[5] = compound: CCCCN(Cc1ccc(C(=O)NO)cc1)C(=O)Nc1ccccc1 [Nexturastat A]
Method in brief: as §1

[6] = compound: CCCS(=O)(=O)Nc1ccc(F)c(C(=O)c2c[nH]c3ncc(-c4ccc(Cl)cc4)cc23)c1F [vemurafenib]
Method in brief: as §1

[7] = compound: CCCS(=O)(=O)Nc1ccc(F)c(C(=O)c2c[nH]c3ncc(Cl)cc23)c1F
Method in brief: as §1

[8] = compound: CCCc1cc(C)[nH]c(=O)c1CNC(=O)c1cc(-c2ccnc(N3CCN(C)CC3)c2)cc2c1cnn2C(C)C
Method in brief: as §1

[9] = compound: CCN(CC)Cc1ccc2cc(COC(=O)Nc3ccc(C(=O)NO)cc3)ccc2c1 [givinostat]
Method in brief: as §1

[10] = compound: CCN(CCCOc1ccc2c(Nc3cc(CC(=O)Nc4cccc(F)c4)[nH]n3)ncnc2c1)CCOP(=O)(O)O [barasertib]
Method in brief: as §1

[11] = compound: CC[C@@H]1C(=O)N(C)c2cnc(Nc3ccc(C(=O)NC4CCN(C)CC4)cc3OC)nc2N1C1CCCC1
Method in brief: as §1

[12] = compound: CC[C@@H]1C(=O)N(C)c2cnc(Nc3ccc(C(=O)N[C@H]4CC[C@H](N5CCN(CC6CC6)CC5)CC4)cc3OC)nc2N1C(C)C [volasertib]
Method in brief: as §1

[13] = compound: CC[C@H](C)N1C=C(C2=C(C=C(C=C21)C3=CN=C(C=C3)N4CCNCC4)C(=O)NCC5=C(C=C(NC5=O)C)C)C
Method in brief: as §1

[14] = compound: CC[C@H](C)[C@@H](C(=O)N[C@@H]([C@@H](C)O)C(=O)N[C@@H](CC(C)C)C(=O)[C@]1(CO1)C)NC(=O)[C@H]([C@@H](C)CC)N(C)C(=O)C [epoxomicin]
Method in brief: as §1

[15] = compound: CCn1c(C(=O)N(C2CC2)C2CC2)cc2c3c(ncn3C)c(Nc3cc(C)n(C)n3)nc21
Method in brief: as §1

[16] = compound: CCn1cc(-c2ccnc3[nH]c(-c4cccc(CN(C)C)c4)cc23)c(-c2ccc(NC(=O)N(C)C)cc2)n1
Method in brief: as §1

[17] = compound: CN(C)CC(=O)Nc1ccc2[nH]c(=O)c3ccccc3c2c1
Method in brief: as §1

[18] = compound: CN(CCOC1=CC=C(C=C1)C[C@H]2C(=O)NC(=O)S2)C3=CC=CC=N3 (racemic) [rosiglitazone]
Method in brief: as §1

[19] = compound: CN1C2=C(C3=C1C(=O)N(N=C3)CC4=CC(=CC=C4)N)SC(=C2)S(=O)C
Method in brief: as §1

[20] = compound: CN1CCC(CNc2ccc3ncc(-c4cccc(OC(F)(F)F)c4)n3n2)CC1
Method in brief: as §1

Sequence of UniProt Q7LBC6 (Q7LBC6 whole entry, looked up): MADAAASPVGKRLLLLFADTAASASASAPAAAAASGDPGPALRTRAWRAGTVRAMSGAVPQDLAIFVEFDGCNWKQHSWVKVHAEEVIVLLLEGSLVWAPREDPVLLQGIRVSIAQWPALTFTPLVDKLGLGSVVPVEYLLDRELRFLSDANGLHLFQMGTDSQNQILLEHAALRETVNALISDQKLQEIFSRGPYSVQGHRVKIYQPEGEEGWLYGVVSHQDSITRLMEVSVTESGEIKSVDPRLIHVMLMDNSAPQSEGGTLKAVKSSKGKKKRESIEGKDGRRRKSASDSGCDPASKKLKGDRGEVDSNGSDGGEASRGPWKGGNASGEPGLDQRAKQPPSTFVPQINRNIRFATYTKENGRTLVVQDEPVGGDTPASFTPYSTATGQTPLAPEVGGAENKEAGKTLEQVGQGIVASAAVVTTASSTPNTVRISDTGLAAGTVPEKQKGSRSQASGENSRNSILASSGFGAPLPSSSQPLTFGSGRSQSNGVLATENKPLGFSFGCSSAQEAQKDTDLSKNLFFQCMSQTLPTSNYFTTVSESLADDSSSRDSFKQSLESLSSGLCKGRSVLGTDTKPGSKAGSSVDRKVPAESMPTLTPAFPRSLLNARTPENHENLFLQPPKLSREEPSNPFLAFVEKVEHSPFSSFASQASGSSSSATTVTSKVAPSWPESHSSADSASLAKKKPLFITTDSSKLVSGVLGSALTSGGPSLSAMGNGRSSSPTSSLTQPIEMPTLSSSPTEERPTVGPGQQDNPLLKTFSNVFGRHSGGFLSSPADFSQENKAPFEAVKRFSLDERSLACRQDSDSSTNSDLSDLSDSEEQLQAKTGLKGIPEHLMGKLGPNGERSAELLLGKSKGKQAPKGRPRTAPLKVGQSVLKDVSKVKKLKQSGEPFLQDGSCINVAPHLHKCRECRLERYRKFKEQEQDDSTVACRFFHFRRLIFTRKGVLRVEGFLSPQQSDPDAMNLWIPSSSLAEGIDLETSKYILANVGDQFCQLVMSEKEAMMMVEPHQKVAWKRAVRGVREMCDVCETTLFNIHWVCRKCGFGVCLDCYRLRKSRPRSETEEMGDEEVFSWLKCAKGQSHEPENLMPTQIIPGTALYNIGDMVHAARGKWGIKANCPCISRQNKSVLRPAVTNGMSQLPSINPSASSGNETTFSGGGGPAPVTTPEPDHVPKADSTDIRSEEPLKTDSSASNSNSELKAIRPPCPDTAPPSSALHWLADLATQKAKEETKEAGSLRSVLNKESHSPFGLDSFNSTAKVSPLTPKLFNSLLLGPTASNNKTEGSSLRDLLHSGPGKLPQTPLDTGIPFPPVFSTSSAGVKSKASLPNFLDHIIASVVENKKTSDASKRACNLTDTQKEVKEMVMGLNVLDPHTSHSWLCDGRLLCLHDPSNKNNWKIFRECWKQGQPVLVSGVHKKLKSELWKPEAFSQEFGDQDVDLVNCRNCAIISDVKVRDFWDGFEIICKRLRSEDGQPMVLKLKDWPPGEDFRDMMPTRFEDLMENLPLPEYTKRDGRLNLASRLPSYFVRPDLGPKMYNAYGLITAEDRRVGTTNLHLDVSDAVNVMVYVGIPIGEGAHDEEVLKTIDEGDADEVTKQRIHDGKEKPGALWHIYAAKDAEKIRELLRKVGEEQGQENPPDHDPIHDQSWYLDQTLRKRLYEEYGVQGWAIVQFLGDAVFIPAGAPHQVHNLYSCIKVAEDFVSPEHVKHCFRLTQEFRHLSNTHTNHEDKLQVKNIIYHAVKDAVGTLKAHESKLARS
Sequence of UniProt P27448 (P27448 whole entry, looked up): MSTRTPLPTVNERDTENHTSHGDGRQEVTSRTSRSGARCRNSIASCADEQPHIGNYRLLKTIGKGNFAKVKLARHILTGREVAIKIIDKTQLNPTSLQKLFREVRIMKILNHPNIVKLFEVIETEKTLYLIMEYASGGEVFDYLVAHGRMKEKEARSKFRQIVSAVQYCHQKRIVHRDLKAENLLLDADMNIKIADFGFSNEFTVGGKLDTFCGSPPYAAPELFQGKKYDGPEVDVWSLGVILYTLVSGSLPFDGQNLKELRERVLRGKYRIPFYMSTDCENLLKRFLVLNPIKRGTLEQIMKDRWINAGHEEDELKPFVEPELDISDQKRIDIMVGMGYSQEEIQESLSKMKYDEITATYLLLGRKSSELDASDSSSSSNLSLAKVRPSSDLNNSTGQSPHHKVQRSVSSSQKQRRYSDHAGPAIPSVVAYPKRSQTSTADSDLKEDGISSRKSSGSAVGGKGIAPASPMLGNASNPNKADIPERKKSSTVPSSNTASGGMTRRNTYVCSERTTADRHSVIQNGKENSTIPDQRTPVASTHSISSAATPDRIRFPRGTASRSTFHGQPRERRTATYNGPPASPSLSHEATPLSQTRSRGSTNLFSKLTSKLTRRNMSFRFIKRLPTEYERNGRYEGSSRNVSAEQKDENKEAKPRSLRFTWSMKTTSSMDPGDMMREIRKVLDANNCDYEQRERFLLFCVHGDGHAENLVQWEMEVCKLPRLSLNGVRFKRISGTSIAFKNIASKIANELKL
Sequence of UniProt P13473 (P13473 whole entry, looked up): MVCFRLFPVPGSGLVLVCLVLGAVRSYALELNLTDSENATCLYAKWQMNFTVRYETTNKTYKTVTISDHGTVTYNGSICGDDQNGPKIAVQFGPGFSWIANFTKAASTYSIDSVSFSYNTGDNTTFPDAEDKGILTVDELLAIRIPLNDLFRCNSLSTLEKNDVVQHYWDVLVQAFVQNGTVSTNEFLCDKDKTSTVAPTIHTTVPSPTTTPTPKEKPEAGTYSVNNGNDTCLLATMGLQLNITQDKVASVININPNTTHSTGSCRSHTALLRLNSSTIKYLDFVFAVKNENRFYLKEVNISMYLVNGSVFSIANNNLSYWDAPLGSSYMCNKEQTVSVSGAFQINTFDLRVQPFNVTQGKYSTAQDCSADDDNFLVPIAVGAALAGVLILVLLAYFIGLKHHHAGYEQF
Sequence of UniProt P29966 (P29966 whole entry, looked up): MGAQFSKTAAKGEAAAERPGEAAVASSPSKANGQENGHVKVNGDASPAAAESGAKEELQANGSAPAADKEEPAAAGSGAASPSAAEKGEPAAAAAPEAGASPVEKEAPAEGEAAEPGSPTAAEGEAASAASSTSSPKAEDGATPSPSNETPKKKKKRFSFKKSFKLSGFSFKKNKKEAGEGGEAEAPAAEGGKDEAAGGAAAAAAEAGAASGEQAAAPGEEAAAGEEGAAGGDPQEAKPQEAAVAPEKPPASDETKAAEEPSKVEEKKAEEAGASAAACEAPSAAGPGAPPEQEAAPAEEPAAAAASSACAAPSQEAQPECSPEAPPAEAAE

Target	log2 fold change [1]	log2 fold change [2]	log2 fold change [3]	log2 fold change [4]	log2 fold change [5]	log2 fold change [6]	log2 fold change [7]	log2 fold change [8]	log2 fold change [9]	log2 fold change [10]	log2 fold change [11]	log2 fold change [12]	log2 fold change [13]	log2 fold change [14]	log2 fold change [15]	log2 fold change [16]	log2 fold change [17]	log2 fold change [18]	log2 fold change [19]	log2 fold change [20]
MARK3 (UniProt P27448)	-0.017	0.02	0.067	-0.029	0.074	0	0.004	0.077	0.038	0.023	-0.057	-0.078	0.097	0.019	-0.03	-0.019	0.055	0.049	0.051	-0.549 (active)
KDM3B (UniProt Q7LBC6)	0.024	-0.041	-0.032	0.037	-0.045	0.049	0.031	0.041	-0.001	0.082	-0.164	-0.349 (active)	0.06	0.061	-0.024	0.001	0.043	0.048	-0.049	-0.071
MARCKS (UniProt P29966)	-0.001	-0.066	0.01	0.072	-0.104	0.047	-0.004	0.252	-0.096	0.005	0.035	-0.027	-0.091	-0.044	0	0.268 (active)	-0.043	0.03	-0.014	0.089
LAMP2 (UniProt P13473)	0	0.093	-0.043	0.066	-0.104	0.05	0.048	-0.028	-0.02	0.007	0.018	0.069	-0.023	0.083	-0.009	0.019	0.059	0.007	-0.016	-0.032
